PubChem BioAssay AID1159580 (chemical genetic matrix, 2015)
Out of some 5,500 compounds screened, about 2,000 (36%) were called active. Another 18% or so got no clear call; they are omitted. No stated cut-off is given here; in the data, active means normalized growth mostly below about 0.91 (no sharp cut-off); inconclusive means no clear call, values can overlap the other calls; inactive means mostly above about 0.92. The list shows a part of the results.

Test: chemical genetic growth profiling, strain panel (AID 1159580);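 further: tested at 20 µM; growth read once vehicle control cultures reached saturation at 30 °C; 1 = growth at the plate median or of vehicle wells; lower values mean less growth of the strain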
Details: S. cerevisiae deletion strains, growth OD

Measured: normalized growth

COc1cccc2c1CCC1CC(=O)CCC21C (stereo unspecified)
active: locus YDR502C, strain sam2, active compounds read low 0.912 | locus YGL086W, strain mad1, active compounds read low 0.922 | locus YGR135W, strain pre9, active compounds read low 0.886 | locus YLR418C, strain cdc73, active compounds read low 0.812 | locus YOR184W, strain ser1, active compounds read low 0.848 | locus YPR163C, strain tif3, active compounds read low 0.902
inactive: locus YAL021C, strain ccr4, active compounds read low 0.99 | locus YAL026C, strain drs2, active compounds read low 0.994 | locus YAL030W, strain snc1, active compounds read low 0.991 | locus YBL061C, strain skt5, active compounds read low 1 | locus YBR009C, strain hhf1, active compounds read low 0.996 | locus YBR021W, strain FUR4, active compounds read low 0.92 | locus YBR023C, strain chs3, active compounds read low 0.993 | locus YBR171W, strain sec66, active compounds read low 0.985 | locus YBR229C, strain ROT2, active compounds read low 0.992 | locus YBR231C, strain swc5, active compounds read low 0.996 | locus YBR279W, strain paf1, active compounds read low 0.988 | locus YCL011C, strain gbp2, active compounds read low 1 | locus YCL016C, strain dcc1, active compounds read low 0.995 | locus YCL029C, strain bik1, active compounds read low 0.955 | locus YCL061C, strain MRC1, active compounds read low 0.996 | locus YCL069W, strain vba3, active compounds read low 0.994 | locus YCR088W, strain abp1, active compounds read low 0.993 | locus YDL005C, strain med2, active compounds read low 1 | locus YDL035C, strain GPR1, active compounds read low 0.982 | locus YDL040C, strain nat1, active compounds read low 0.992 | locus YDL074C, strain BRE1, active compounds read low 0.931 | locus YDL101C, strain DUN1, active compounds read low 0.986 | locus YDL134C, strain PPH21, active compounds read low 0.956 | locus YDL185W, strain tfp1, active compounds read low 0.953 | locus YDL192W, strain arf1, active compounds read low 0.936 | locus YDR001C, strain nth1, active compounds read low 0.984 | locus YDR069C, strain doa4, active compounds read low 1.01 | locus YDR101C, strain arx1, active compounds read low 0.983 | locus YDR137W, strain rgp1, active compounds read low 0.998 | locus YDR159W, strain sac3, active compounds read low 1.02 | locus YDR162C, strain NBP2, active compounds read low 0.919 | locus YDR195W, strain ref2 1.07 | locus YDR297W, strain sur2, active compounds read low 1 | locus YDR318W, strain mcm21, active compounds read low 0.937 | locus YDR334W, strain swr1, active compounds read low 1 | locus YDR335W, strain msn5, active compounds read low 1 | locus YDR388W, active compounds read low 0.948 | locus YDR392W, strain spt3, active compounds read low 0.873 | locus YEL003W, strain gim4, active compounds read low 0.981 | locus YEL037C, strain rad23, active compounds read low 0.992 | locus YEL061C, strain CIN8 (second series), active compounds read low 0.995 | locus YEL061C, strain CIN8, active compounds read low 0.987 | locus YER015W, strain faa2, active compounds read low 1 | locus YER016W, strain bim1, active compounds read low 0.994 | locus YER110C, active compounds read low 0.934 | locus YER111C, strain swi4, active compounds read low 0.994 | locus YER155C, strain BEM2 (second series), active compounds read low 0.944 | locus YER155C, strain BEM2, active compounds read low 0.982 | locus YER167W, strain BCK2, active compounds read low 0.993 | locus YFR010W, strain ubp6, active compounds read low 1 | locus YGL078C, strain dbp3, active compounds read low 0.983 | locus YGL167C, strain pmr1, active compounds read low 1 | locus YGL173C, strain kem1, active compounds read low 0.987 | locus YGL227W, strain vid30, active compounds read low 0.998 | locus YGL240W, strain doc1, active compounds read low 0.982 | locus YGL248W, strain PDE1, active compounds read low 0.975 | locus YGL253W, strain hxk2, active compounds read low 1 | locus YGR229C, strain SMI1, active compounds read low 0.991 | locus YGR252W, strain gcn5, active compounds read low 0.777 | locus YHR013C, strain ard1, active compounds read low 0.976 | locus YHR027C, strain rpn1, active compounds read low 1.02 | locus YHR030C, strain SLT2, active compounds read low 0.991 | locus YHR079C, strain IRE1 (second series), active compounds read low 0.955 | locus YHR094C, strain hxt1, active compounds read low 0.948 | locus YHR129C, strain ARP1, active compounds read low 0.977 | locus YHR142W, strain chs7, active compounds read low 0.981 | locus YHR200W, strain rpn10, active compounds read low 0.941 | locus YIL066C, strain RNR3, active compounds read low 0.968 | locus YIL073C, strain SPO22, active compounds read low 0.887 | locus YIL125W, strain kgd1, active compounds read low 0.977 | locus YIR030C, strain dcg1, active compounds read low 0.962 | locus YJL092W, strain hpr5, active compounds read low 0.994 | locus YJL095W, strain BCK1 (second series), active compounds read low 0.99 | locus YJL095W, strain BCK1, active compounds read low 0.91 | locus YJL115W, strain asf1, active compounds read low 1 | locus YJL129C, strain trk1, active compounds read low 0.939 | locus YJL134W, strain LCB3, active compounds read low 0.981 | locus YJL154C, strain vps35, active compounds read low 0.995 | locus YJL164C, strain tpk1, active compounds read low 0.989 | locus YJL166W, strain qcr8, active compounds read low 0.991 | locus YJL168C, strain set2, active compounds read low 0.963 | locus YJL187C, strain SWE1 (second series), active compounds read low 0.963 | locus YJL187C, strain SWE1, active compounds read low 1.01 | locus YKL009W, strain mrt4, active compounds read low 0.97 | locus YKL068W, active compounds read low 0.969 | locus YKL085W, strain MDH1 (second series), active compounds read low 0.966 | locus YKL085W, strain MDH1, active compounds read low 0.966 | locus YKL160W, strain elf1, active compounds read low 0.98 | locus YKL190W, strain CNB1, active compounds read low 0.993 | locus YKR001C, strain vps1, active compounds read low 0.914 | locus YKR026C, strain gcn3, active compounds read low 0.992 | locus YKR091W, strain srl3, active compounds read low 0.988 | locus YLL001W, strain dnm1, active compounds read low 0.994 | locus YLL026W, active compounds read low 0.999 | locus YLL041C, strain sdh2, active compounds read low 0.99 | locus YLR027C, strain aat2, active compounds read low 0.985 | locus YLR039C, strain RIC1, active compounds read low 0.974 | locus YLR058C, strain SHM2, active compounds read low 0.982 | locus YLR102C, strain apc9, active compounds read low 0.961 | locus YLR221C, strain rsa3, active compounds read low 1.01 | locus YLR258W, strain gsy2, active compounds read low 0.983 | locus YLR262C, strain YPT6 (second series), active compounds read low 1 | locus YLR268W, strain sec22, active compounds read low 0.963 | locus YLR320W, strain mms22, active compounds read low 0.977 | locus YLR330W, strain CHS5, active compounds read low 0.98 | locus YLR342W, strain FKS1, active compounds read low 0.994 | locus YLR357W, strain rsc2, active compounds read low 1.01 | locus YLR370C, strain arc18, active compounds read low 0.987 | locus YLR371W, strain rom2, active compounds read low 0.965 | locus YLR384C, strain iki3, active compounds read low 0.999 | locus YML016C, strain PPZ1, active compounds read low 0.978 | locus YML032C, strain rad52, active compounds read low 0.946 | locus YML120C, strain ndi1, active compounds read low 0.987 | locus YML124C, strain tub3, active compounds read low 0.969 | locus YMR058W, strain fet3, active compounds read low 0.995 | locus YMR078C, strain ctf18, active compounds read low 0.95 | locus YMR125W, strain sto1, active compounds read low 0.995 | locus YMR129W, active compounds read low 0.991 | locus YMR205C, strain PFK2, active compounds read low 0.982 | locus YMR223W, strain ubp8, active compounds read low 0.947 | locus YMR231W, strain pep5, active compounds read low 0.99 | locus YMR263W, strain SAP30, active compounds read low 0.965 | locus YMR307W, strain GAS1, active compounds read low 0.849 | locus YNL067W, strain RPL9B, active compounds read low 0.968 | locus YNL071W, strain lat1, active compounds read low 0.985 | locus YNL209W, strain ssb2, active compounds read low 0.992 | locus YNL233W, strain BNI4, active compounds read low 0.937 | locus YNL248C, strain rpa49, active compounds read low 0.998 | locus YNL250W, strain rad50, active compounds read low 0.952 | locus YNL271C, strain bni1, active compounds read low 0.962 | locus YNL298W, strain CLA4, active compounds read low 0.959 | locus YNL307C, strain MCK1, active compounds read low 0.917 | locus YNL322C, strain KRE1 (second series), active compounds read low 0.996 | locus YNL322C, strain KRE1, active compounds read low 0.982 | locus YNR049C, strain mso1, active compounds read low 1.01 | locus YNR052C, strain pop2, active compounds read low 0.969 | locus YOL006C, strain TOP1, active compounds read low 0.788 | locus YOL012C, strain htz1 0.835 | locus YOL147C, strain pex11, active compounds read low 0.949 | locus YOR001W, strain rrp6, active compounds read low 1.01 | locus YOR061W, strain CKA2, active compounds read low 0.991 | locus YOR069W, strain VPS5, active compounds read low 0.977 | locus YOR070C, strain gyp1, active compounds read low 0.985 | locus YOR080W, strain dia2, active compounds read low 1.01 | locus YOR083W, strain WHI5, active compounds read low 0.987 | locus YOR106W, strain vam3, active compounds read low 1 | locus YOR136W, strain idh2, active compounds read low 0.966 | locus YOR144C, strain elg1, active compounds read low 0.958 | locus YOR265W, strain rbl2, active compounds read low 1.01 | locus YOR270C, strain vph1, active compounds read low 0.907 | locus YOR290C, strain snf2, active compounds read low 0.985 | locus YOR316C, strain cot1, active compounds read low 0.947 | locus YPL051W, strain arl3, active compounds read low 0.981 | locus YPL078C, strain atp4, active compounds read low 0.979 | locus YPL106C, strain sse1, active compounds read low 1 | locus YPL240C, strain hsp82, active compounds read low 0.993 | locus YPR119W, strain clb2, active compounds read low 0.958 | locus YPR141C, strain kar3, active compounds read low 0.965 | locus YPR167C, strain met16, active compounds read low 0.952 | strain wtn01, active compounds read low 0.936
